Results reported in PubChem BioAssay (Tox21).
Records with an inconclusive call do not appear. Activity calls are given as the source filed them. Unless noted, the call rests on the fitted dose curve.

What was measured:
[1] = Nuclear factor erythroid 2-related factor 2/antioxidant responsive element (Nrf2/ARE) small molecule agonists: qHTS cell viability counter screen in human keratinocytes (AID 1919968; active means well fitted curve in the direction sought with a large enough effect in the repeat runs; an effect the other way counts as inactive or inconclusive; further: nearly all actives have a fitted effect of over 55% in size; further: potency means the concentration at half of the fitted maximal effect)
How it was run: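 Viability counter-screen: KeratinoSens reporter cells, DMSO-delivered compounds, 23 h at 37 C, CellTiter-Fluor fluorescence.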

[2] = Nuclear factor erythroid 2-related factor 2/antioxidant responsive element (Nrf2/ARE) small molecule agonists: luciferase reporter gene qHTS assay in human keratinocytes (AID 1919969); further: nearly all actives have a fitted effect of over 35% in size; further: potency means the concentration at half of the fitted maximal effect
[3] = target: Gonadotropin-releasing hormone receptor (Homo sapiens) (UniProt P30968); assay: Human gonadotropin-releasing hormone receptor (GnRHR) small molecule agonists, calcium flux assay in GnRHR-HEK293 cells (AID 1920063); further: nearly all actives have a fitted effect of over 35% in size
Gonadotropin-releasing hormone receptor (Homo sapiens), sequence (P30968 whole entry, looked up): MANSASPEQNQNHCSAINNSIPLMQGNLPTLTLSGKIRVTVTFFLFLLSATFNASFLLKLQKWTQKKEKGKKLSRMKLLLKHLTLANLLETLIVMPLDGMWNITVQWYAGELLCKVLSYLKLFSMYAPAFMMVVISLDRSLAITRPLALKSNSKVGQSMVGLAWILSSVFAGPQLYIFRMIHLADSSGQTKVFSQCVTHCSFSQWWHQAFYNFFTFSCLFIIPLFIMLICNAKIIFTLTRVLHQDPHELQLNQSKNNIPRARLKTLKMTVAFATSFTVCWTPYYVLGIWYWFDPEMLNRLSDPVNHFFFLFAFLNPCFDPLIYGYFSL
How it was run: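 Tox21-format agonist screen using human GnRHR-expressing HEK293 cells and a fluorescent calcium dye; kinetic 3-min fluorescence reading after compound addition, 15-point concentration series run in triplicate.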

[4] = target: KiSS-1 receptor (Homo sapiens) (UniProt Q969F8); assay: Human kisspeptin (KISS1R) small molecule agonists, calcium flux assay in KISS1R-HEK293 cells (AID 1920064; active means well fitted curve in the direction sought with a large enough effect in the repeat runs; an effect the other way counts as inactive or inconclusive)
KiSS-1 receptor (Homo sapiens), sequence (Q969F8 whole entry, looked up): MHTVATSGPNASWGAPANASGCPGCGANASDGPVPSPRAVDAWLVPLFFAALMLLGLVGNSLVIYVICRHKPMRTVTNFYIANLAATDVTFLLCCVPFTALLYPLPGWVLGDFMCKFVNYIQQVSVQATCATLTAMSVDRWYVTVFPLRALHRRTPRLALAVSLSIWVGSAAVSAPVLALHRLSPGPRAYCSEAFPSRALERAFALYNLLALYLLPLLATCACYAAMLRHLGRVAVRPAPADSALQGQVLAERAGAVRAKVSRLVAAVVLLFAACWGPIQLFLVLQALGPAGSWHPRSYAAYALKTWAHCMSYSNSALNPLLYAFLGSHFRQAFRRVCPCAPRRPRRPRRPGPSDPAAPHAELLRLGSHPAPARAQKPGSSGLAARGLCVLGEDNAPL
How it was run: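 Intracellular calcium mobilization in KISS1R-HEK293 cells was recorded by fluorescence (Ex/Em 480/540) for 3 min following compound addition to cells pre-loaded 1 h with calcium dye.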

[5] = G protein-coupled receptor (GPCR) small molecule agonists, calcium flux assay: HEK293 wild type cell line counter screen (AID 1920065)
How it was run: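 In this agonist-mode screen, ATP is the positive control and DMSO the vehicle. Cells grow 18 h before a 1 h dye incubation at 37 C; signal is taken at Ex/Em 480/540 over 3 min.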

[6] = p53 small molecule agonists, cell-based qHTS assay with human liver microsomes: qHTS cell viability counter screen (AID 1963579); further: nearly all actives have a fitted effect of over 45% in size
How it was run: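 HLM-supplemented (0.5 mg/mL final) and NADPH-supplemented (0.5 mg/mL final) p53RE-bla cultures, 4,000 cells per well, were dosed with compounds in DMSO for 16 h at 37 C; luminescent ATP detection (CellTiter-Glo, 30 min, room temperature) quantified surviving cells.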

[7] = target: 5-hydroxytryptamine receptor 2A (Homo sapiens) (UniProt P28223); assay: 5-hydroxytryptamine receptor 2A (HTR2A) small molecule antagonists, cell-based qHTS assay (AID 1963586); further: nearly all actives have a fitted effect of over 45% in size
5-hydroxytryptamine receptor 2A (Homo sapiens), sequence (P28223 whole entry, looked up): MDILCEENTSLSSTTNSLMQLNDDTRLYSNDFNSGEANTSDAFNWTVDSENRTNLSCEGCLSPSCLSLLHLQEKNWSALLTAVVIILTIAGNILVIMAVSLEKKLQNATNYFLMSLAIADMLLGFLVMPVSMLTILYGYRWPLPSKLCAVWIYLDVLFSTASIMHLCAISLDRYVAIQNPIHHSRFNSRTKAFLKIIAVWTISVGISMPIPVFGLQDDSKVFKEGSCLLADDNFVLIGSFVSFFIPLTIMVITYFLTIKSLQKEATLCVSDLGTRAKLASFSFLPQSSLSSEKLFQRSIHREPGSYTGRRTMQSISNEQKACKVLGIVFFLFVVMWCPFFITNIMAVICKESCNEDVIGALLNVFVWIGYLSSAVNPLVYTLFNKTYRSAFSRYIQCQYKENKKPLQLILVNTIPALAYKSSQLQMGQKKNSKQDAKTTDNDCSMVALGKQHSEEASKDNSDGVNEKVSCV
How it was run: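 Antagonist-mode intracellular calcium assay: DOI (4 nM) added after 5 min compound pre-incubation at room temperature to dye-loaded HTR2A-CHO cells. Fluorescence followed for 3 min, sampled every second.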

[8] = target: 5-hydroxytryptamine receptor 2A (Homo sapiens) (UniProt P28223); assay: 5-hydroxytryptamine receptor 2A (HTR2A) small molecule agonists, cell-based qHTS assay (AID 1963587); further: nearly all actives have a fitted effect of over 30% in size
How it was run: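 Kinetic calcium-flux fluorescence (2 min, 1 sec intervals) after compound addition in agonist mode. HTR2A-CHO cells were cultured 18 h, then dye-loaded 1 h at 37 C.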

[9] = target: Muscarinic acetylcholine receptor M1 (Homo sapiens) (UniProt P11229); assay: Cholinergic receptor muscarinic 1 (CHRM1) small molecule agonists, cell-based qHTS assay (AID 1963589); further: nearly all actives have a fitted effect of over 35% in size
Muscarinic acetylcholine receptor M1 (Homo sapiens), sequence (P11229 whole entry, looked up): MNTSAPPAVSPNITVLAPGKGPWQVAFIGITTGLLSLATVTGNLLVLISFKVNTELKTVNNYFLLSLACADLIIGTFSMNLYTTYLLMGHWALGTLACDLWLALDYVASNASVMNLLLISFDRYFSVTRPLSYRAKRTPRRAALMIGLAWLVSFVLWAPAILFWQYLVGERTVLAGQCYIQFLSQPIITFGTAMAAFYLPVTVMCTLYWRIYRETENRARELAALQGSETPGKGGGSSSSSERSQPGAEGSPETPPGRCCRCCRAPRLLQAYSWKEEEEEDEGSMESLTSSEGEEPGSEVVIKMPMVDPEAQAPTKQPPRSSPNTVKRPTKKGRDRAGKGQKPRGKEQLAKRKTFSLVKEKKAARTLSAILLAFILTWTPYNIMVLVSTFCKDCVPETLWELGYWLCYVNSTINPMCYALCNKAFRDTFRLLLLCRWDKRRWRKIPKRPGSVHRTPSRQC
How it was run: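 Stable CHRM1-CHO cells (human receptor) were incubated 18 h, dye-loaded for 1 h at 37 C and exposed to test compounds for agonist activity, with calcium-dependent fluorescence followed kinetically.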

[10] = cAMP Responsive Elements (CRE) small molecule agonists, cell-based qHTS assay (AID 1963590)
How it was run: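 FRET-based beta-lactamase readout (LiveBLAzer B/G, 2 h RT) quantified CRE activation in HEK 293T CRE-bla cells after 3 h treatment with DMSO-dissolved compounds.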

[11] = cAMP Responsive Elements (CRE) small molecule antagonists, cell-based qHTS assay (AID 1963591; active means well fitted inhibition curve with a large enough effect in the signal ratio in the repeat runs, not every such curve was filed as active; the % refers to the signal ratio)
How it was run: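 qHTS in CRE-bla HEK 293T cells: compound in DMSO, then 0.25 uM NKH477 (final), 3 h at 37 °C/5% CO2; beta-lactamase FRET read-out after 2 h substrate incubation.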

[12] = target: Beta-2 adrenergic receptor (Homo sapiens) (UniProt P07550); assay: Adrenergic beta2 receptor (ADRB2) small molecule antagonists, cell-based qHTS assay (AID 1963592); further: series mostly up to about 92 µM; nearly all actives have a fitted effect of over 50% in size
Beta-2 adrenergic receptor (Homo sapiens), sequence (P07550 whole entry, looked up): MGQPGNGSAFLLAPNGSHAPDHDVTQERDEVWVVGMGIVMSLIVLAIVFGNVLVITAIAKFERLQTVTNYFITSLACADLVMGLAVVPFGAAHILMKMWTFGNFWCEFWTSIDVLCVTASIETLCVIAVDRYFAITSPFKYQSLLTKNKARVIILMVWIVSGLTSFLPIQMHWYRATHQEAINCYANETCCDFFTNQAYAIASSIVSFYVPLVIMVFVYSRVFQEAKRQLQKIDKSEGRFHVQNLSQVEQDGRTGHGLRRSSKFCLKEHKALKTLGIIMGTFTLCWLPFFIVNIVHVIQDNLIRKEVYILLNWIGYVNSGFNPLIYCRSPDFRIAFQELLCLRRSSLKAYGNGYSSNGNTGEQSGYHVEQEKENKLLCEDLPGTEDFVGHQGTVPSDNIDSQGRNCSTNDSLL
How it was run: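 Cells (CHO, stable ADRB2 overexpression) incubated 18-20hr at 37C; compounds added from DMSO; agonist mix (1nM isoproterenol, 100uM IBMX, 25uM Ro-20-1724) added; 0.5hr RT; d2-cAMP and anti-cAMP-cryptate added; 1hr RT; 665/615 nm read.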

[13] = target: Beta-2 adrenergic receptor (Homo sapiens) (UniProt P07550); assay: Adrenergic beta2 receptor (ADRB2) small molecule agonists, cell-based qHTS assay (AID 1963593);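 further: CHO cells stably overexpressing human ADRB2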
How it was run: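 CHO cells stably over-expressing ADRB2 were plated overnight at 37C, then dosed with compounds plus a stimulation mix containing 100uM IBMX and 25uM Ro-20-1724 for 0.5hr at room temperature. cAMP was measured by HTRF competition, 1hr.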

[14] = target: D(2) dopamine receptor (Homo sapiens) (UniProt P14416); assay: Dopamine D2 receptor (DRD2) small molecule agonists, cell-based qHTS assay (AID 1963594); further: nearly all actives have a fitted effect of over 35% in size
D(2) dopamine receptor (Homo sapiens), sequence (P14416 whole entry, looked up): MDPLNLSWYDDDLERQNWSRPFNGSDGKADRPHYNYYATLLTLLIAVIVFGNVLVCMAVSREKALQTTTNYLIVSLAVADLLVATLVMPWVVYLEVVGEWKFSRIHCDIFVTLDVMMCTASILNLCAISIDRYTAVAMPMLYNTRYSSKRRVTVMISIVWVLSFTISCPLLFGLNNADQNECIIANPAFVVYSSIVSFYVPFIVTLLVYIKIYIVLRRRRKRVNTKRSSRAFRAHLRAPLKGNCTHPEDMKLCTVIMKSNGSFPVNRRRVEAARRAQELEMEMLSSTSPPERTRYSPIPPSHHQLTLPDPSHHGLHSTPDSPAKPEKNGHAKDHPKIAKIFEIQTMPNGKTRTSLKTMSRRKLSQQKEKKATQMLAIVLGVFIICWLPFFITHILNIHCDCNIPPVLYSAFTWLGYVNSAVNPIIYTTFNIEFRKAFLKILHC
How it was run: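 cAMP accumulation in DRD2-HEK293 cells measured by HTRF after 1 h detection; compounds added 10 min before NKH477 (200nM […]) forskolin-analogue stimulation, 30 min at room temperature, with Ro20-1724 present at 0.1 mM final.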

[15] = target: D(2) dopamine receptor (Homo sapiens) (UniProt P14416); assay: Dopamine D2 receptor (DRD2) small molecule antagonists, cell-based qHTS assay (AID 1963595; active means well fitted inhibition curve with a large enough effect in the signal ratio in the repeat runs, with a control signal flat; the % refers to the signal ratio)
How it was run: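 Antagonism was scored as restored cAMP in HEK293-DRD2 cells. These cells were stimulated with 200 nM NKH477 and 12 nM quinpirole for 30 min at room temperature, in the presence of 0.1 mM Ro20-1724.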

[16] = p53 small molecule agonists, cell-based qHTS assay: qHTS cell viability counter screen (AID 1963581); further: nearly all actives have a fitted effect of over 45% in size
How it was run: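 Compounds are pinned onto HCT-116 p53RE-bla cells and left 16 h at 37 C. Following the reporter FRET read, ATP is quantified by CellTiter-Glo luminescence after 30 min at room temperature.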

[17] = p53 small molecule agonists, cell-based qHTS assay (AID 1963582; active means well fitted activation curve with a large enough effect in the signal ratio in the repeat runs, not every such curve was filed as active; the % refers to the signal ratio)
How it was run: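 Agonist activity was scored from beta-lactamase FRET fluorescence in p53RE-bla cells treated 16 h at 37 C with compounds in DMSO, substrate incubation being 2 h at room temperature.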

[18] = p53 small molecule agonists, cell-based qHTS assay with rat liver microsomes: qHTS cell viability counter screen (AID 1963580); further: nearly all actives have a fitted effect of over 45% in size
How it was run: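 HCT-116 p53RE-bla, 4,000 cells/well, 5 h pre-incubation; cpd + rat liver microsomes 0.5 mg/mL + NADPH 0.5 mg/mL (final); 16 h, 37 C; CellTiter-Glo, 30 min RT; luminescence.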

[19] = target: Muscarinic acetylcholine receptor M1 (Homo sapiens) (UniProt P11229); assay: Cholinergic receptor muscarinic 1 (CHRM1) small molecule antagonists, cell-based qHTS assay (AID 1963588); further: nearly all actives have a fitted effect of over 40% in size
How it was run: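 CHRM1-CHO calcium-flux assay, antagonist mode. Cells were seeded 18 h, dye-loaded 1 h at 37 C and given compound for 5 min at RT, then acetylcholine was added at 50nM. FDSS fluorescence was read 3 min; 15 concentrations, three runs.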
On the % scale 0 is the no-effect control and ±100 the full control effect.

CC(C)COC(=O)C(C)C
inactive: Potency [1] | Potency [2] | Potency [3] | Potency [4] | Potency [5] | Potency [6] | Potency [7] | Potency [8] | Potency [9] | Potency [10] | Potency [11] | Potency [12] | Potency [13] | Potency [14] | Potency [15]

CC1=C(C(=O)O)N2C(=O)[C@@H](NC(=O)[C@H](N)c3ccccc3)[C@H]2SC1
inactive: Potency [1] | Potency [2] | Potency [3] | Potency [4] | Potency [5] | Potency [16] | Potency [17] | Potency [10] | Potency [11] | Potency [12] | Potency [13] | Potency [14] | Potency [15]

NC(N)=NCCN1CCCCCCC1
inactive: activity change, negative = cytotoxicity [1] -3.49% [at 0.349 µM] | activity, positive = activation [2] 3.17% [at 0.349 µM] | activity change [3] -0.022% [at 0.217 µM, stronger effect = higher value] | activation [4] 0.591% [at 0.29 µM] | activation [5] 0.864% [at 0.217 µM] | activity change, negative = cytotoxicity [18] 0.194% [at 0.249 µM] | activity change, negative = cytotoxicity [16] -15.6% [at 0.249 µM] | activation [10] -1.51% [at 0.349 µM] | activity change, negative = inhibition [11] 0.0219% [at 0.349 µM] | activity change, negative = inhibition [12] 5.36% [at 0.349 µM] | activation [13] 1.36% [at 0.349 µM] | activation [14] -6.8% [at 0.349 µM]

CCOc1ccc2nc(N)sc2c1
inactive: Potency [1] | Potency [2] | Potency [3] | Potency [4] | Potency [5] | Potency [16] | Potency [17] | Potency [7] | Potency [8] | Potency [19] | Potency [9] | Potency [10] | Potency [11] | Potency [12] | Potency [14] | Potency [15]

Brc1c2ccccc2c(Br)c2ccccc12
inactive: activity change, negative = cytotoxicity [1] 9.04% [at 8.39 µM] | activity, positive = activation [2] -5.36% [at 8.39 µM] | activity change [3] -0.0865% [at 5.22 µM, stronger effect = higher value] | activation [4] 0.391% [at 6.97 µM] | activation [5] -0.151% [at 5.23 µM] | activity change, negative = cytotoxicity [6] 1.01% [at 5.99 µM] | activity, negative = inhibition [7] 33.2% [at 5.62 µM] | activation [8] 0.903% [at 7.02 µM] | activity, negative = inhibition [19] -2.59% [at 5.58 µM] | activation [9] -0.0159% [at 6.97 µM] | activation [10] 1.87% [at 8.39 µM] | activity change, negative = inhibition [11] 2.05% [at 8.39 µM] | activity change, negative = inhibition [12] -10.4% [at 8.39 µM] | activation [13] 3.4% [at 8.39 µM] | activation [14] 2.55% [at 8.39 µM] | activity change, negative = inhibition [15] -0.559% [at 8.38 µM]

Oc1ccc2c(c1)Cc1ccccc1-2
inactive: Potency [1] | Potency [2] | Potency [3] | Potency [4] | Potency [5] | Potency [18] | Potency [16] | Potency [7] | Potency [8] | Potency [19] | Potency [9] | Potency [10] | Potency [11] | Potency [12] | Potency [14] | Potency [15]

C1CCC2(CCCCO2)OC1
inactive: Potency [1] | Potency [2] | Potency [3] | Potency [4] | Potency [5] | Potency [18] | Potency [16] | Potency [7] | Potency [8] | Potency [19] | Potency [9] | Potency [10] | Potency [12] | Potency [13] | Potency [14]

C=CCOc1ccccc1OCC(O)CNC(C)C (configuration not stated)
inactive: Potency [1] | Potency [2] | Potency [3] | Potency [4] | Potency [5] | Potency [18] | Potency [8] | Potency [19] | Potency [9] | Potency [10] | Potency [11] | Potency [15]

COc1ccc(NC(=O)CC(C)=O)cc1
inactive: Potency [1] | Potency [2] | Potency [3] | Potency [4] | Potency [5] | Potency [6] | Potency [17] | Potency [7] | Potency [8] | Potency [19] | Potency [9] | Potency [10] | Potency [12] | Potency [13] | Potency [14] | Potency [15]

N#CCCOCCOCCC#N
inactive: Potency [1] | Potency [2] | Potency [3] | Potency [4] | Potency [5] | Potency [18] | Potency [16] | Potency [7] | Potency [19] | Potency [10] | Potency [11] | Potency [12] | Potency [13] | Potency [14] | Potency [15]

CC/C=C\CC/C=C/CO
inactive: Potency [1] | Potency [2] | Potency [3] | Potency [4] | Potency [5] | Potency [18] | Potency [16] | Potency [7] | Potency [8] | Potency [19] | Potency [9] | Potency [10] | Potency [11] | Potency [12] | Potency [14] | Potency [15]

C/C=C/C=C/C=O
inactive: Potency [1] | Potency [3] | Potency [4] | Potency [5] | Potency [6] | Potency [7] | Potency [8] | Potency [19] | Potency [9] | Potency [10] | Potency [11] | Potency [12]
active: Potency [2] 60.7 µM

O=C(c1ccccc1)C1CCC1
inactive: Potency [1] | Potency [2] | Potency [3] | Potency [4] | Potency [5] | Potency [18] | Potency [16] | Potency [7] | Potency [8] | Potency [9] | Potency [10] | Potency [11] | Potency [12] | Potency [13] | Potency [14] | Potency [15]

CCCCCCCC/C=C\CCCCCCCC(=O)OC(CO)CO
inactive: Potency [1] | Potency [3] | Potency [4] | Potency [5] | Potency [18] | Potency [7] | Potency [8] | Potency [19] | Potency [9] | Potency [10] | Potency [11] | Potency [12] | Potency [13] | Potency [14]
active: Potency [2] 34.4 µM

O=C1NCCN1CCN1CCC(c2cn(-c3ccc(F)cc3)c3ccc(Cl)cc23)CC1
active: Potency [1] 11.9 µM
inactive: Potency [2] | Potency [3] | Potency [4] | Potency [5] | Potency [18] | Potency [16] | Potency [8] | Potency [9] | Potency [12] | Potency [14]
